Tau ThT inhib – tau fibrillization inhibition (ThT binding). P10636. recombinant tau K18 P301L, heparin-induced fibrillization, ThT fluorescence. Potency, µM (titrated, usually from 57.4 µM), usual class: inhibitors. 2.1% of 270,000 active. AID 1460; note: nearly all actives have a fitted effect of over 55% in size
Target sequence (P10636 561-689 P618L limits assumed): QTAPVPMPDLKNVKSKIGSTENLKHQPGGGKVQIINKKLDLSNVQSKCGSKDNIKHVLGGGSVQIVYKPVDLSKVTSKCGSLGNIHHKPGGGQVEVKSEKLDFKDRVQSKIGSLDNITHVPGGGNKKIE
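Recombinant human tau K18 fragment […] carrying P301L, 15 uM unlabeled plus 0.24 uM Alexa 594-labeled, was fibrillized with 20 uM heparin in 100 mM sodium acetate pH 7 for 6 hr at 37 C; 30 uM ThT fluorescence read after 1 hr.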
Coupling enz – counter-screen for Giardia aldolase inhibitors: coupling enzyme system | 0.67% of 290,000 active | activity change, negative = inhibition, % at 58.2 µM, hits read low | coupling enzyme system counterscreen, AmpLite Red fluorescence | AID 2472; in the data active = activity change below about -30%
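Fluorescence at 525 nm excitation and 598 nm emission measured inhibition of the coupled detection system without aldolase. Compounds (at 57.5 uM final) were preincubated 10 min at room temperature with coupling enzyme reagent before a 20 min substrate/AmpLite Red step.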
G9a block – inhibitors of human histone lysine methyltransferase G9a; Q96KQ7; G9a H3K9 monomethylation, AlphaScreen, 2 h; Potency, µM (top dose mostly 102 µM), usual class: inhibitors; 8.8% of 350,000 active; AID 504332; note: nearly all actives have a fitted effect of over 75% in size
Target sequence (Q96KQ7 913-1193 limits assumed): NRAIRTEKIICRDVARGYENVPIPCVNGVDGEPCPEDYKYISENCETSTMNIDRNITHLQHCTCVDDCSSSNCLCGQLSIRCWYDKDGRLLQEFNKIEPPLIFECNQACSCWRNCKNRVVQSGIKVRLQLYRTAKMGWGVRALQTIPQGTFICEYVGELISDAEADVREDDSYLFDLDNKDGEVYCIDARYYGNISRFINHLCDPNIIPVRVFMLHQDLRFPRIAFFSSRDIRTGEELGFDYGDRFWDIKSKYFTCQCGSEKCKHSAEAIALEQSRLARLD
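Readings reflect AlphaScreen signal from monomethyl-H3K9 antibody detection. HMT at 20 nM; substrate b-H3K9 500 nM; cofactor SAM 20 uM; 2 h RT reaction; compounds tested as titrations in qHTS with 15 min preincubation.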
Tau fibril FP – blocks human tau fibril formation measured by polarization | AID 1468 | Potency, µM (top dose mostly 57.7 µM), most hits filed as inhibitors | 0.39% of 280,000 active | K18 P301L tau heparin fibrillization, Alexa594 FP, 6 h; note: nearly all actives have a fitted effect of over 55% in size
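FP of Alexa 594-tau after heparin (20 uM) induction. Substrate: human K18 P301L, 15 uM unlabeled, 0.24 uM labeled. Buffer 100 mM sodium acetate pH 7. 6 hr, 37 C.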
Tau fluor cs – counter-screen for tau fibril formation inhibitors; 0.93% of 280,000 active; Potency, µM (top dose mostly 57.7 µM); tau K18 P301L (four-repeat tau fragment) Alexa594 fluorescence, heparin fibrillization; note: nearly all actives have a fitted effect of over 55% in size
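Human K18 P301L tau (15 uM unlabeled plus 0.24 uM Alexa 594-labeled, final) in 100 mM sodium acetate pH 7 was mixed with compound and 20 uM heparin and incubated 6 hr at 37 C.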
Sfp inh – Sfp phosphopantetheinyl transferase inhibition; 3.5% of 310,000 active; Potency, µM, usual class: inhibitors; Q9F4F7; Biochemical Sfp PPTase activity, qHTS; AID 1490;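 note: the enzyme is Sfp with the accession as filed and its product quenches rhodamine fluorescence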
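Step 1, compound plus 15 nM Sfp-PPTase, 15 min, room temperature. Step 2, add rhodamine-CoA (5 uM) and BHQ-2-YbbR (12.5 uM). Step 3, read 525/598 nm fluorescence at 0 and 30 min.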
Each line names hits and unclear results; the compound was inactive in the other large screens; ! = a repeat was not active; [ ] = dose if it differs, or a comment. Hits are enriched below; roughly 11% of the tested compounds scored in any of these assays. Unless noted, calls come from the whole dose curve; as a rule, active = well fitted curve in the direction sought with a large enough effect; inconclusive = small, poorly fitted or top-dose-only effect, or another doubt; inactive = no such curve, though single readings can be large; an effect the other way counts as inactive or inconclusive.

CCCCN(CCCNC(=O)c1cc(Nc2ccc(OC)cc2)nc2ccccc12)Cc1ccccc1	Tau fluor cs 4µM[quencher] (no result: Coupling enz, Sfp inh)
C[C@H](O)CN(C)C	none (no result: Tau ThT inhib, Coupling enz, Tau fibril FP, Tau fluor cs)
CC(C)(C)N1C(=O)[C@H]2[C@@H]3[C@H](O)C=CC(=O)[C@H]3CC[C@H]2C1=O	none (no result: G9a block)
N#Cc1cc2c(nc1SCc1cccnc1)CCCC2	G9a block inconclusive, Sfp inh 45µM
Cc1cc(C)c(S(=O)(=O)Nc2ncn[nH]2)cc1C	G9a block inconclusive (no result: Tau ThT inhib, Tau fibril FP, Tau fluor cs)
C#C[C@]1(O)CC[C@@H]2[C@H]3CCC4=CC(=O)CC[C@H]4[C@H]3C(=C)C[C@@]21CC	none (no result: Tau ThT inhib, Coupling enz, Tau fibril FP, Tau fluor cs)
Cc1cccc(NCc2ccc([N+](=O)[O-])s2)c1	G9a block 45µM (no result: Tau ThT inhib, Tau fibril FP, Tau fluor cs)
COc1ccc(CNC(=S)Nc2ccccc2C)cc1	none
O=C1c2ccccc2C(Nc2cccc(C(F)(F)F)c2)N1Cc1ccco1 (centres undefined)	G9a block 71µM, Sfp inh 40µM
COc1ccc(OC)c(Nc2nc(NCCCN(C)C)nc(N)c2[N+](=O)[O-])c1	Tau ThT inhib inconclusive, G9a block 45µM
Cc1cccc(-c2nc(Cn3c(SCc4cc(C)ccc4C)nc4ccncc43)c(C)o2)c1	Tau ThT inhib inconclusive (no result: Coupling enz, Sfp inh)
CCOC(=O)c1c(C)oc2nc(C)nc(NCCCN3CCN(c4ccccc4OC)CC3)c12	none (no result: Coupling enz, Sfp inh)
O=C(c1ccco1)N1N=C(c2cccs2)CC1c1cc([N+](=O)[O-])ccc1O (centres undefined)	G9a block inconclusive (no result: Tau ThT inhib, Coupling enz, Tau fibril FP, Tau fluor cs)
COc1ccccc1CNC(=O)[C@H](Cc1c[nH]c2ccccc12)NC(=O)[C@@H]1Cc2ccccc2CN1	G9a block 12.6µM (no result: Tau ThT inhib, Tau fibril FP, Tau fluor cs)
CN1C(=S)SC(/[N+]([O-])=C/c2ccc(Cl)cc2)C1(C)C (centres undefined)	none (no result: Tau ThT inhib)
CCn1nnc(NC(=O)c2cccnc2)n1	G9a block 40µM
CCCn1cnc2cc(NCc3ccc(OC)cc3OC)ccc21	Tau ThT inhib inconclusive, G9a block 2.82µM (no result: Coupling enz, Sfp inh)
CCOC(=O)c1c(C)[nH]c(CCC(=O)NCc2ccc(CC)cc2)c1C	none (no result: Coupling enz, Sfp inh)
CCOC(=O)c1c(C)nn(-c2ccc(NC(=O)c3c(C)noc3C)cc2)c1C	G9a block 45µM (no result: Tau ThT inhib, Tau fibril FP, Tau fluor cs)
CC1CCCC(C)N1CCCNC(=O)c1nn(C)c2c1CSc1ccccc1-2 (centres undefined)	none (no result: Tau ThT inhib, Coupling enz, Tau fibril FP, Tau fluor cs)
Cc1c(C(=O)N2CCOCC2)sc(NC(=O)Cc2ccccc2)c1C#N	none
COc1cc(C(=O)ON=C2C(C)=CC(=O)C=C2C)cc(OC)c1OC	Tau ThT inhib inconclusive, G9a block 32µM
COc1ccc(N2CCCC2)c(NC(=O)c2ccc(Br)o2)c1	G9a block 8.91µM (no result: Tau ThT inhib, Tau fibril FP, Tau fluor cs)
COc1ccc(NC2=CC(c3ccc(OC)c(OC)c3)N(c3ccc(OC)cc3)C2=O)cc1 (centres undefined)	G9a block 40µM
O=[N+]([O-])c1cc(S(=O)(=O)N2CCCCC2)ccc1NCCCN1CCOCC1	none
COc1ccc(CNC(=O)c2ccc(Cn3nc(C)cc3C)o2)cc1	none (no result: Tau ThT inhib, Tau fibril FP, Tau fluor cs)

Screening data deposited in PubChem BioAssay by National Center for Advancing Translational Sciences (NCATS).
